For 1 compound, residual activity results are on record in ChEMBL document CHEMBL2218924, “A broad activity screen in support of a chemogenomic map for kinase signalling research and drug discovery” (Biochem J, 2013).

Experiment [1] deals with T1, Ephrin type-B receptor 1 (Homo sapiens) (UniProt P54762).
T1 sequence (whole entry): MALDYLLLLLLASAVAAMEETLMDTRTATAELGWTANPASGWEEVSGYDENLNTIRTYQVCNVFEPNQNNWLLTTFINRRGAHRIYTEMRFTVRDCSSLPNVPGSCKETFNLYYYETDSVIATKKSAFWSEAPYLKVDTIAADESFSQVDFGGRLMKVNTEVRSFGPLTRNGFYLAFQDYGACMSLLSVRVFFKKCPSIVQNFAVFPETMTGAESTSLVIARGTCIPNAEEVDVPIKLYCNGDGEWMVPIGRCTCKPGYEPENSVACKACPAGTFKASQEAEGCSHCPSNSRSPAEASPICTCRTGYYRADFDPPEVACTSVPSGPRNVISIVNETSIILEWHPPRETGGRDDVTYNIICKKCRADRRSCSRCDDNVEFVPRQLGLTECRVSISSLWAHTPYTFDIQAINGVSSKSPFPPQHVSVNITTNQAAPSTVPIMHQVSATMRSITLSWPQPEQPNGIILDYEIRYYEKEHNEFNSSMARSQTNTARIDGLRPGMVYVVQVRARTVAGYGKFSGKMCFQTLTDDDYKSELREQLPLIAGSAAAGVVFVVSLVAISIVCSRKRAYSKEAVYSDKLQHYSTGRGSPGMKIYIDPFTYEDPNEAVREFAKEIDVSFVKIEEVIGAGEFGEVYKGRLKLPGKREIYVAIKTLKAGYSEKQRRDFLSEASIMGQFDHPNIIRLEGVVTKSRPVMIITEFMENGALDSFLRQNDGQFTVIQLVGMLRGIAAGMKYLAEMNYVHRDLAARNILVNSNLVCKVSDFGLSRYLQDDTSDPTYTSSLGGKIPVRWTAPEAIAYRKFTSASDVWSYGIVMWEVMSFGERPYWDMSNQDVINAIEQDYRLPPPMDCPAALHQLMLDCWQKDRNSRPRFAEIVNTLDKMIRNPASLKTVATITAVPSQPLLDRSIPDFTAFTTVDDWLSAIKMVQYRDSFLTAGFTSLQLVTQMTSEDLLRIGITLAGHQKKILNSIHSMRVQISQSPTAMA
Particulars: at 10 µM; call rule not given here.

Experiment [2] deals with T2, Ephrin type-B receptor 2 (Homo sapiens) (UniProt P29323).
T2 sequence (whole entry): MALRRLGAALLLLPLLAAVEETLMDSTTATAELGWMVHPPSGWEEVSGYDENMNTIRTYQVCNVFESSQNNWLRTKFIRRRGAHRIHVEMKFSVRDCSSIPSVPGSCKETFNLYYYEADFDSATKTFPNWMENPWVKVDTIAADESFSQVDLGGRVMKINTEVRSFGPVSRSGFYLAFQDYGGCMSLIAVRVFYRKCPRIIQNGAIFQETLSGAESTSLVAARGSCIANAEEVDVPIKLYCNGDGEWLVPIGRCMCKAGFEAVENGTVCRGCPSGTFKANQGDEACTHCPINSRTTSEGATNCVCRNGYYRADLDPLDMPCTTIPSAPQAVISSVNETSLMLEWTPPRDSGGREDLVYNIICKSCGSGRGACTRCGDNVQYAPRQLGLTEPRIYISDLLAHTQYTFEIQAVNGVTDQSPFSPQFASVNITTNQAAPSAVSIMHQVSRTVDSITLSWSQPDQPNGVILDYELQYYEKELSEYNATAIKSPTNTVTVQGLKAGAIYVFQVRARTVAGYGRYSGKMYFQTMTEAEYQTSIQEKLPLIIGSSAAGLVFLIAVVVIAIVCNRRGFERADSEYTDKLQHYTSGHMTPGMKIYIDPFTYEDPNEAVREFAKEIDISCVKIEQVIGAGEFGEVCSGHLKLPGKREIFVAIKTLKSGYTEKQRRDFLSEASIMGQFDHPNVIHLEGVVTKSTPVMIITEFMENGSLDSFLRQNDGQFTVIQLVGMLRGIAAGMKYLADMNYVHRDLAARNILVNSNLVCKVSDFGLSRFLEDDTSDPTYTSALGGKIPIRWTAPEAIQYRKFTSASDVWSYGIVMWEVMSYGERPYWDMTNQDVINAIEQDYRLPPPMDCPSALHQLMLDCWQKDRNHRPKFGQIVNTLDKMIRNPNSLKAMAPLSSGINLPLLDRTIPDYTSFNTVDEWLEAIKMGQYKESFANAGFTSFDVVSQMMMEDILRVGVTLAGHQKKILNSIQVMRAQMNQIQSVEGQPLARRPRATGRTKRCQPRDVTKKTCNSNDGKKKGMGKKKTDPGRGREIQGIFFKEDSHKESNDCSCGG
The settings on record: at 1 µM.

Experiment [3] addresses T2, Ephrin type-B receptor 2 (Homo sapiens). Particulars: at 10 µM.
In experiment [4] the target is T3, Ephrin type-B receptor 3 (Homo sapiens) (UniProt P54753).
T3 sequence (whole entry): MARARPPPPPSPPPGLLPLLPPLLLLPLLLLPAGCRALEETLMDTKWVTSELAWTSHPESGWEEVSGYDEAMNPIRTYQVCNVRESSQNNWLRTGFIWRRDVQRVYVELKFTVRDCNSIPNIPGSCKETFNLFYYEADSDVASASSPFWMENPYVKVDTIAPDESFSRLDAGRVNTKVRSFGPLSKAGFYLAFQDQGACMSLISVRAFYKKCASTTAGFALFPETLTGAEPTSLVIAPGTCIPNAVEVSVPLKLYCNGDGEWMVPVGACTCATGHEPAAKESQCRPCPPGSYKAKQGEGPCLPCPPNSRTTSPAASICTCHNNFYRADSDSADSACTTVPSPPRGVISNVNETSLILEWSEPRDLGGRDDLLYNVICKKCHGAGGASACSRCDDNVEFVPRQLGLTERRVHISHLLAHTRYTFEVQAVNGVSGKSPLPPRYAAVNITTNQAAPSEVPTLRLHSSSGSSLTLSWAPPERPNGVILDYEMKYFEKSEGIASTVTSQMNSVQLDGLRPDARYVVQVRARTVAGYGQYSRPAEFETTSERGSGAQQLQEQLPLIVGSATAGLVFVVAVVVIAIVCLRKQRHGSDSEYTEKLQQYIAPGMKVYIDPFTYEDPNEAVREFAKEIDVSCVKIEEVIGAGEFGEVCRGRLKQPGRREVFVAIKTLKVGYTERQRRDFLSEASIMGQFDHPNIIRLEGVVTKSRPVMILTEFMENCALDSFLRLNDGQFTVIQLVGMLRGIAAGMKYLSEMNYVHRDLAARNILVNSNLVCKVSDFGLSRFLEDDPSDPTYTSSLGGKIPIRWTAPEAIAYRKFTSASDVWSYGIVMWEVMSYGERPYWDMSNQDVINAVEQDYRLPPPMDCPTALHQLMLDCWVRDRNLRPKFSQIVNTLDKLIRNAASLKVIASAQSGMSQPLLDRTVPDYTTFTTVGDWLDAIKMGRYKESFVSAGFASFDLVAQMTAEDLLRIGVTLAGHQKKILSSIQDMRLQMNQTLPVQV
The settings on record: at 1 µM.

Experiment [5] deals with T3, Ephrin type-B receptor 3 (Homo sapiens). Particulars: at 10 µM.
For experiment [6], the target named is T4, Ephrin type-B receptor 4 (Homo sapiens) (UniProt P54760).
T4 sequence (whole entry): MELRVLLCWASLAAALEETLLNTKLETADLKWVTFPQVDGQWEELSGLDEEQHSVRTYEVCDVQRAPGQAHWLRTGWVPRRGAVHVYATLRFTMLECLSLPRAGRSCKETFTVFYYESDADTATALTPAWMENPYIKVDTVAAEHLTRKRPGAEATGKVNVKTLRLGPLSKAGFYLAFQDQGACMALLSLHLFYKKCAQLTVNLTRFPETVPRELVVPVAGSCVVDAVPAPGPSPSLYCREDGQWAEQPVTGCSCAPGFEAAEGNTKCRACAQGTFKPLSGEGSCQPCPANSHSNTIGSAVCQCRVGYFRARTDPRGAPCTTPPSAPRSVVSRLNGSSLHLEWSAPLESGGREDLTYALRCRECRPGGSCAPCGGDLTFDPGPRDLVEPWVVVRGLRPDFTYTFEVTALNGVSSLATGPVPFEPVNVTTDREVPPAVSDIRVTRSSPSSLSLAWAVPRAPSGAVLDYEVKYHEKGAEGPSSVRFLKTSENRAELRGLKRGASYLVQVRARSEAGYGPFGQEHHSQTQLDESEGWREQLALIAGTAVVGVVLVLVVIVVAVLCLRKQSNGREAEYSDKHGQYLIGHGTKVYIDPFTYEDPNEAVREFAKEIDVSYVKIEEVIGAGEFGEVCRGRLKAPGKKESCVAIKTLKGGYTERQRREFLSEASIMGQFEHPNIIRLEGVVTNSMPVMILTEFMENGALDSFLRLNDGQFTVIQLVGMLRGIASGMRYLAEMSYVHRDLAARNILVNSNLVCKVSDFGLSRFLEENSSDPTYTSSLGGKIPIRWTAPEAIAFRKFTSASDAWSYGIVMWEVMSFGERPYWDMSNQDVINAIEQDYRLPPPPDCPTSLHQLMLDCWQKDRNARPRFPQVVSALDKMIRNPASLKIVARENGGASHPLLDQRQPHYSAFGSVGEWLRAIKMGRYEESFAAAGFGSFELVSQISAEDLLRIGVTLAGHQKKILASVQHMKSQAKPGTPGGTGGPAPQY
Particulars: at 1 µM.

The target in experiment [7] is T4, Ephrin type-B receptor 4 (Homo sapiens). The settings on record: at 10 µM.
Experiment [8] has as its target Receptor tyrosine-protein kinase erbB-4 (Homo sapiens) (UniProt Q15303). The settings on record: at 1 µM.
Experiment [9] shares this target. The settings on record: at 10 µM.
Experiment [10] has as its target Focal adhesion kinase 1 (Homo sapiens) (UniProt Q05397). Particulars: at 1 µM.

Structures are written as SMILES.

Sequence of Receptor tyrosine-protein kinase erbB-4 (Homo sapiens) (Q15303 whole entry): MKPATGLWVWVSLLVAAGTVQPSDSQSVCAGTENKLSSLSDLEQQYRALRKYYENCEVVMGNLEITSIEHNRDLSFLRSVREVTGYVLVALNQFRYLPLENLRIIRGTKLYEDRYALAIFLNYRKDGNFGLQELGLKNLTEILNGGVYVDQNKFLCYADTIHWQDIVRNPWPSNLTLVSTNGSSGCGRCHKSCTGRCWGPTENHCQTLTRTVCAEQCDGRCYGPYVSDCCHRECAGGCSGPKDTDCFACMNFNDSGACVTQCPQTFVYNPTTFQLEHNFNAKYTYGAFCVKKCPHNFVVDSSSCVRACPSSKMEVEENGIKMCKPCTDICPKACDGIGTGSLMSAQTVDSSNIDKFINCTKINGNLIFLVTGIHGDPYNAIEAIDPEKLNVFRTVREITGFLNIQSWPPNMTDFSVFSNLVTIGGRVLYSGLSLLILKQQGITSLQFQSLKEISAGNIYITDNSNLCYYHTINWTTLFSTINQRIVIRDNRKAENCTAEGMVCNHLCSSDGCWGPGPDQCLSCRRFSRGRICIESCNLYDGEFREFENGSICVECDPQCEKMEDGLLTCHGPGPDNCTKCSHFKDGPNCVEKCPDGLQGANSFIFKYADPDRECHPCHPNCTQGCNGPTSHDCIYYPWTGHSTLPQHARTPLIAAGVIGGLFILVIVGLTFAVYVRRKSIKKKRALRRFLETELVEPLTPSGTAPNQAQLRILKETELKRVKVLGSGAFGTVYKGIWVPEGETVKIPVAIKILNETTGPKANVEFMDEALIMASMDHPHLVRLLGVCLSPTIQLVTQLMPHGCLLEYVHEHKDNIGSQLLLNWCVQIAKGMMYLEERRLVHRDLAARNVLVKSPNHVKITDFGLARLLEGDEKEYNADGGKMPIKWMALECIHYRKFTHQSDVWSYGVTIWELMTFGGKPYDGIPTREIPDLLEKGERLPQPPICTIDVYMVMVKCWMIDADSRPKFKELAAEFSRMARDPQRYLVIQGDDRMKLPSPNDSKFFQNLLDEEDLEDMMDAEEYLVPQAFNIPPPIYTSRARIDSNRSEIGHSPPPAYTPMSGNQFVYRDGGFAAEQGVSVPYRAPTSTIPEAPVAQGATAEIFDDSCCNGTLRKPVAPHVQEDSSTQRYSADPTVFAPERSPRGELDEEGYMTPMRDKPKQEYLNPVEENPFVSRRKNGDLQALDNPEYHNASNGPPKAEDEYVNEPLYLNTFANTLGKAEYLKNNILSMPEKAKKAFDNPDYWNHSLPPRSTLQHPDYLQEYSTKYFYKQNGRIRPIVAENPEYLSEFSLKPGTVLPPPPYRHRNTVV
Sequence of Focal adhesion kinase 1 (Homo sapiens) (Q05397 2-1052 limits assumed): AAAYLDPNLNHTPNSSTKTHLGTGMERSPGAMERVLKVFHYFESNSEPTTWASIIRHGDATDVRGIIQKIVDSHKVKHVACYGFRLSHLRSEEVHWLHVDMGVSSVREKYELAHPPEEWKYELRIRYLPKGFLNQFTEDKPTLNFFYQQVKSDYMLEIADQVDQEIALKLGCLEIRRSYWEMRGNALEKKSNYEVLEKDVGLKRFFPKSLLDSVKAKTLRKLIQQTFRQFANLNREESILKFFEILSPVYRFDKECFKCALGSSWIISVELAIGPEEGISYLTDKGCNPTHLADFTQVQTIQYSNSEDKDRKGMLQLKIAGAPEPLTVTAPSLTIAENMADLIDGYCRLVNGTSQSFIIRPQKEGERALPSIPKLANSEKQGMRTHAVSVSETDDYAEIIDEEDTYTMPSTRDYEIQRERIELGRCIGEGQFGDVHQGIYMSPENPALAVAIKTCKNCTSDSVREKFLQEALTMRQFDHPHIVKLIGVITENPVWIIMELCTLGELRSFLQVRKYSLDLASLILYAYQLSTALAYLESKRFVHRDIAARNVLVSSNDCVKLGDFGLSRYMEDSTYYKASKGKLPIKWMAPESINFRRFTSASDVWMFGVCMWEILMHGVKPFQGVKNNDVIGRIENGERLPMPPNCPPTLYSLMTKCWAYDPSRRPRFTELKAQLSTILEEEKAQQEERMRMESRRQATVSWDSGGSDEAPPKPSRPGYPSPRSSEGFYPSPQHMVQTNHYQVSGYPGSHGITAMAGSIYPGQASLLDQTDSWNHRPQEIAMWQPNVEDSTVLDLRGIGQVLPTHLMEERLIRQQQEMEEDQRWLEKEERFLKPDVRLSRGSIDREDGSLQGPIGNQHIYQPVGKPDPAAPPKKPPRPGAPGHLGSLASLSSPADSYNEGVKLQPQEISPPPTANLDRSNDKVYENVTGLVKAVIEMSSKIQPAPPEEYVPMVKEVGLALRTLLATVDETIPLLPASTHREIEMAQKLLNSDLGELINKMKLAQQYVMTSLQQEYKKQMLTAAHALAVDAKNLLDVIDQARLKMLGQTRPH

A word on the residual activity: it is the signal under treatment as a percentage of the control signal. Regarding `O=[N+]([O-])/C=C/c1ccc2c(c1)OCO2`, the residual activity in experiment [1] is 116%; in experiment [2] it was 116%; in experiment [3], 124%; in [4], 117% (inactive); in [5], 111%; in [6], 114%. Further, the residual activity amounted to 127% in experiment [7], 86% in [8], 101% in experiment [9] and 141% in experiment [10].
